# Where “and” joins values, the source holds several entries; their conditions need not be identical. Equal entries are not always repeated. Results filed as inconclusive are left out. A number with no mark means an inactive call. Calls of active or inactive are those of the source. The call rests on the fitted dose curve; in most records, active means well fitted cell-killing curve with a large enough effect in the repeat runs; inconclusive means weak or mixed curves; inactive means no such curve, though single readings can be large or run the other way.
# Assay: qHTS assay for identifying genotoxic compounds that show differential cytotoxicity against isogenic chicken DT40 cell lines with known DNA damage response pathways - Rad54/Ku70 mutant cell line (AID 743015); further: nearly all actives have a fitted effect of over 60% in size
# Conditions: DT40 Rad54/Ku70 mutant viability, CellTiter-Glo, 40 h; series mostly up to 66.8 µM; activity change, negative = cytotoxicity: at the top concentration
# Excerpt: National Center for Advancing Translational Sciences [NCATS]
# NIH Chemical Genomics Center [NCGC]
# U.S. Environmental Protection Agency [EPA]
# National Institutes of Environmental Health Sciences [NIEHS]
# National Toxicology Program [NTP]
# U.S. Food and Drug Administration [FDA]
# DNA repair pathways play a critical role in cellular homeostasis by repairing DNA damage induced by endogenous processes and xenobiotics. Isogenic chicken DT40 cell lines deficient in different DNA repair pathways can be used to identify genotoxic compounds and aid in characterizing the nature of the DNA damage induced. Two DNA repair-deficient cell lines with disrupted genes, Rad54/Ku70 or Rev3, were used to screen the Tox21 10K compound library. Possible genotoxicity was based on the presence of a significant increase in cytotoxicity in one or more of the DNA repair-deficient cell lines compared to that observed in the parental DNA repair-proficient cell line. CellTiter Glo viability assay (Promega, Madison, WI) was used to measure cell viability in these cells after compound treatment. This assay includes the data from the Rad54/Ku70 mutant cell line.
# Tox21 Assay Protocol Summary:
# 300 DT40 mutant cells in 5 uL/well were dispensed into white, solid-bottom 1536-well plates using a Multidrop Combi (ThermoFisher Scientific, Waltham, MA) dispenser. After the assay plates were incubated at 37 C/5% CO2 for approximately 0.5 hour, 23 nL of compounds dissolved in DMSO, positive controls or DMSO only was transferred into the assay plate by a pintool work station (Kalypsys, San Diego, CA). The assay plates were incubated at 37 C/5% CO2 for 40 hours. After 5 uL per well of CellTiter-Glo reagent was added into each well of the assay plates, the plates were incubated for 30 min at room temperature and the luminescence intensity of the plates was measured using a ViewLux (PerkinElmer, Shelton, CT) plate reader.
# On the % scale 0 is the no-effect control and ±100 the full control effect; potency means the concentration at half of the fitted maximal effect.
Structure (SMILES),"activity change, negative = cytotoxicity",Potency
CCCNC(C)C(=O)Nc1c(C)csc1C(=O)OC (stereo not given),4.98% [at 30.7 µM],–
CCN(CC)CCNC(=O)COc1ccc(Cl)cc1,-17.7%,–
CC(CNC1CCCCC1)OC(=O)c1ccccc1 (stereo not given),-9.99% [at 30.7 µM],–
O=C(O)[C@@H]1CSCN1,6.82%,–
CCCOCCC,10.9%,–
O=C(O[C@@H](C(=O)O)[C@@H](OC(=O)c1ccccc1)C(=O)O)c1ccccc1,1.2% [at 95.1 µM],–
OCC(CBr)(CBr)CBr,-20.2%,–
CCCCCCCOC(=O)CCC,-3.56%,–
CO[C@@]1(NC(=O)CSCC#N)C(=O)N2C(C(=O)O)=C(CSc3nnnn3C)CS[C@@H]21,0.177%,–
Cc1cc(S(=O)(=O)O)c(N)cc1Cl,3.84% [at 95.1 µM],–
CC(C)O,–,inactive
CC1=NN(c2cc(Cl)c(S(=O)(=O)O)cc2Cl)C(=O)C1N=Nc1ccc(S(=O)(=O)O)cc1 (stereo not given),-3.77%,–
CCOC(=O)C1CC(=O)C(=C(O)C2CC2)C(=O)C1 (stereo not given),-2.84%,–
COC(=O)C(C)O (stereo not given),-1.64% [at 95.1 µM],–
CCOC(=O)C(Br)c1ccccc1 (stereo not given),-14.8%,–
O=C1CCC(C2CCCCC2)CC1,-13.2%,–
CN1[C@@H]2CC[C@H]1CC(OC(=O)c1c[nH]c3ccccc13)C2 (stereo not given in full),2.39%,–
CCCNC(C)(C)COC(=O)c1ccccc1,1.59%,–
COc1ccccc1OCC(O)COC(N)=O (stereo not given),5.65% [at 30.7 µM],–
CCCCCCCCCC#N,7.71%,–

Structure (SMILES),"activity change, negative = cytotoxicity",Potency
CCN(CC)C(=O)N(CC)CC,-2.66%,–
CN(C)CC[C@@H](c1ccc(Cl)cc1)c1ccccn1,-15.8%,–
CC(C)C1=CC2=CC[C@@H]3[C@](C)(CCC[C@@]3(C)C(=O)O)[C@H]2CC1,–,inactive
O=CCCc1ccccc1,2.21%,–
CC(C)(C)c1ccc(OC(=O)c2ccccc2O)cc1,7.46%,–
CCc1cc(Cl)c(OC)c(C(=O)NC[C@@H]2CCCN2CC)c1O,–,11.9 µM (active) and 10.1 µM (active)
O=[N+]([O-])c1nccn1CO[C@@H](CO)[C@H](O)CO,0.847%,–
OCc1ccccc1O,-0.857%,–
COc1ccc2nc(NC(=O)Nc3ccccc3)sc2c1,–,16.8 µM (active)
CCOC(=O)[C@H](CCc1ccccc1)N[C@@H](C)C(=O)N1Cc2cc(OC)c(OC)cc2C[C@H]1C(=O)O,2.11%,–
O=C1CCCCC1C1CCCCC1 (stereo not given),-0.298%,–
Cc1ncc(CO)c(CN)c1O,5.04%,–
COc1ccccc1N1CCN(CCCNc2cc(=O)n(C)c(=O)n2C)CC1,–,inactive
C=C(C)C(=O)OCCOP(=O)(O)O,-8.11% [at 95.1 µM],–
CCCCCCC,7% [at 95.1 µM],–
CCN1CC(CCN2CCOCC2)C(c2ccccc2)(c2ccccc2)C1=O (stereo not given),14.1%,–
CC1CN(c2ccccc2)NC1=O (stereo not given),0.91%,–
OCCN(CCO)c1ccccc1,-10.2%,–
OCCN1CCN(CCO)CC1,-1.98% [at 95.1 µM],–
NNS(=O)(=O)c1ccc(Oc2ccc(S(=O)(=O)NN)cc2)cc1,-27.4%,–
